From the supplement of paper PMC6555819 come the findings set out here.

This assay relates to VDR:RXRa (NR concentration 270 nM, RXRa partner concentration 90 nM). As to the kind of experiment: PBM binding z-score (relative to random genomic background probes); higher = stronger binding; sequences stand for … in GC…GCGATTGACAGCGTAGAATGAAGG
The protocol:
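Protein-binding microarray (Agilent 4x180K custom design, double-stranded 60-nt probes: 5' GC cap, 34-nt variable region, 24-nt constant primer region; full probe sequence given). Purified or IVT nuclear receptor:RXRα heterodimers (3:1 NR:RXRα, mostly 270:90 nM) or homodimers were incubated for 1 h in PBS with 2% milk and no ligand, then detected with Alexa488 antibodies. Fluorescence from o1-orientation probes (~5 replicates averaged) was converted to z-scores against 500 random hg19 background probes. Variable regions are seed direct-repeat (DR0–DR5) sites, all their single-nucleotide variants and half-site ablations.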
As for ATCTCTAGGTAACAAGTTAAGTGAAAGAGAGGAC, the PBM binding z-score was 0.232.
Sequence CGTCCAAGGTCAATGCTAGGTCAGTGAGAGCATT registered a PBM binding z-score of 5.11.
For AGAATGAGGTTTTACGTAGATCAGGGAAGAAAGT the value was -0.19.
For CCTACTGGGCCATCAGATCATTGATATCAACGTT the value was -0.181.
TCCAGTAGGTTAGGGGCATTCAGAATGGCGTCGA registered a PBM binding z-score of 0.702.
Regarding CCTACTGGGCTAAAGGTCATTGATTCCAATGCTC, the PBM binding z-score stood at 4.38.
For ATATGTAGGTTAGCCGGGGTCATTCAGACTAGGC the value was 6.67; for ACAGACAGGTGACGAAGGTAACTCAGGCTATCAT, 0.352; for CAAACTAAGTCAAGGTCAAAGTCGGTTTGTGCCA, 4.62.
Consider TAGCCCAGGTCATTCAGGGGCCAGTATAGAAAGC, for which the PBM binding z-score was determined as 3.65.
In the case of AGAACGAGGGCACGCTGCGTTGATAGCAGAGTAG, the PBM binding z-score came to 0.741.
For CATACTAGGTCAAGGTCAAAGTCGGTTTGTGCCA the value was 5.31; for GCACCAAGGTGAATAGGTCGTTGATGAGTAGGCG, 0.503; for CGAACGAGGGCATGAGTGGATAGCAAATGCCGAT, 0.295.
Turning to TCTTGTAGATCAACAGGAGGTAAAGAAAGATCGA, the PBM binding z-score worked out at 0.194.
For TCTTGTAGATCAATAGAGCTTAAGAAAGTGCGCT the value was -0.108; for TCTAGTTGGTCACGGAGGTCACCCACGACGGGTA, 5.63; for CCGACTGAGGCAAGGTTACCATAACGCACAGCCA, 0.0737.
Turning to TGAATGAGGTTATAAGATCAGCGAACGTTGCAAA, the PBM binding z-score is 0.842.
For ACTAGCAGGCCAAGGGTTACTCAAGATTAGTCCG the value was 0.0944; for GCTAGCAGGCCATTTGGGTCACTAAATGACGGGC, 0.655.
GATACAGGGTCAAGACCAGAGTACGCGTATTGAT returned a PBM binding z-score of 4.33.
As for CCAGACGGGTGAGAAGGTAACTCAGCCTCGATTA, the PBM binding z-score was -0.516.
In the case of AATACAGGGTCATCGTAGGCCAGTGTACGCACAG, the PBM binding z-score was 5.18.
The same measure for GCTAGTTGGTCAGTAAAAGGTCACACACCGGTCG: 3.89; for TCGAGTAGGTTAGTCGGGCCATTCAGCCAACATA: 0.761; for ATCGAAAGGTCGTGAGGTGAGTGTACAGAAAGGC: 3.63.
GGAACGAGGGCATTCTAGTTGATAGCATGGCGAT registered a PBM binding z-score of 1.81.
The sequence GCTAGTCGGTCAGTAAAAGGTCACACACCGGTCG had a PBM binding z-score of 4.18.
The same measure for ATCTCTAGGTATCAAGTTCAGTGAAAGAGAGGAC: 1.94; for TCTTGTAGATCAGCAGGTTAAGAACGCTGGCCAA: 0.123.
For GCTAGTTGATCAGTAAAAGGTCACACACCGGTCG the value was 3.87; for AGAATGAGGTTACCTAAGATCAGGGAAACGCTTG, 1.47.
As to TCTAGTTGGTCACGGAGGTCACAGACGACGGGTA, the PBM binding z-score is 5.81.
In turn, CGTCCAGGGTCAGAGAGGTCAGTGAATGCCGAGT registered a PBM binding z-score of 7.46.
The same measure for CGAACTAGGTCATCCAGGACAGTAAATACATTGA: 4.71; for TCATATACGTAAATGCTAGGTGAAAGTCCGATCT: 0.839.
On to ATATGTAGGTTACATCCGGGTCATTCAGGCTATG, for which the PBM binding z-score was 4.26.
The same measure for GTACCATGGTGAATAGGTCGTTGATGAGTAGGCG: -0.0102; for GGAACGAGGCCAAAGTTGATAGCATCTGTCGACG: -0.112.
